Test [1] addresses Peroxisome proliferator-activated receptor gamma (Homo sapiens) (UniProt P37231). In words: qHTS assay for small molecule antagonists of peroxisome proliferator-activated receptor gamma signaling (AID 588537; active = well fitted inhibition curve with a large enough effect in the signal ratio, with a control signal flat, not every such curve was filed as active; the % refers to the signal ratio;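 note: reporter cells co-stimulated with 50 nM rosiglitazone agonist during compound treatment; % of control where 0% means no effect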). The following applies: HEK293 PPARg-UAS-bla, beta-lactamase ratio, antagonist mode; series mostly up to 76.8 µM. The essentials: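 Compounds are tested as concentration series for inhibition of rosiglitazone-driven (50 nM) reporter expression in GeneBLAzer PPAR-gamma-UAS-bla HEK293 cells. After 16 h at 37 C, CCF4 substrate is added for 2 h at room temperature and blue/green fluorescence is measured.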
(In qHTS, concentration-response curves come from the screen itself.)

A short description of test [2]: qHTS assay for small molecule agonists of the antioxidant response element (ARE) signaling pathway (AID 651741; active = well fitted activation curve with a large enough effect in the signal ratio; the % refers to the signal ratio; note: potency is the fitted concentration of half-maximal effect; for activation: % of control where 0% means no effect). The note with it: HepG2 ARE-bla reporter, beta-lactamase FRET ratio, 16 h; series mostly up to 96 µM. The essentials: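 Reporter: beta-lactamase under ARE, stably in HepG2. Exposure: 16 h, 37 C, compounds delivered in DMSO by pin tool after 5 h cell preincubation. Readout: FRET substrate fluorescence after 2 h at RT.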

For test [3], the target named is Vitamin D3 receptor (Homo sapiens) (UniProt P11473). In words: qHTS for Inhibitors of the vitamin D receptor (VDR): Hit Validation in Primary Screen (AID 602199). Note: potency is the fitted concentration of half-maximal effect. The note with it: VDR-coactivator inhibition assay, qHTS confirmation. The essentials:
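Fluorescence polarization assay of VDR binding to Alexa 647-labelled SRC2-3 coactivator peptide: 800nM VDR with 5uM LG19078 agonist, compounds, 2 h at room temperature, read Ex 620 nm/Em 688 nm.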

For test [4] the target is unchanged. The experiment in a line: qHTS for Inhibitors of the vitamin D receptor (VDR): Hit Validation using a Fluorescein Assay (AID 602200). Note: potency is the fitted concentration of half-maximal effect. The note with it: VDR-coactivator binding, fluorescein fluorescence polarization. An outline of the steps: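 Fluorescence polarization (Ex 495 nm/Em 520 nm) read after 2 h at room temperature, reporting disruption of binding between 1.5 uM VDR-LBD, liganded by 5 uM LG19078, and 5 nM fluorescein-labelled SRC2-3 coactivator peptide (final concentrations).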

Test [5] in a line: qHTS for Inhibitors of the vitamin D receptor (VDR): Hit Validation using a Texas Red Assay (AID 602201). Note: potency is the fitted concentration of half-maximal effect. The note with it: VDR coregulator binding, Texas Red fluorescence polarization, agonist-bound VDR ligand-binding domain; series mostly up to 57.1 µM. The essentials:
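Fluorescence polarization (Ex 595/Em 615 nm) of Texas Red (7 nM) with 1.5 uM VDR-LBD and LG19078 (final concentrations). Compounds were incubated for 2 hours at room temperature.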

The target of test [6] is Vitamin D3 receptor (Homo sapiens) (UniProt P11473). The experiment in a line: qHTS for Inhibitors of the vitamin D receptor (VDR): Hit Validation using a Beta-Lactamase Assay (AID 602202). Note: potency is the fitted concentration of half-maximal effect. The note with it: VDR beta-lactamase reporter cells, FRET ratio, cells co-treated with VDR agonist LG190178; series mostly up to 46.1 µM. An outline of the steps:
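Stably transfected HEK293 cells express a VDR–GAL4 DNA-binding-domain fusion driving a UAS beta-lactamase reporter, stimulated by agonist LG190178. Compounds were added 4 h after plating and incubated 18 h. A FRET beta-lactam substrate was then added for 2 h and cleaved substrate emission read at 447 nm.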

Test [7] is described as follows: qHTS for Inhibitors of the vitamin D receptor (VDR): Hit Validation using a Cytotoxicity Assay (AID 602204).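 For Potency: cells co-treated with VDR agonist LG190178 at 300 nM; potency is the fitted concentration of half-maximal effect.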 Note: nearly all actives have a fitted effect of over 75% in size. The following applies: cytotoxicity counter-screen, cell viability; series mostly up to 48.3 µM. An outline of the steps: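 Using cycloheximide at high concentration as positive control and DMSO as negative, cells plated at 20,000 per well (4 h) are exposed to compounds for 18 h; ATP luminescence is read after 30 min.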

Test [8] concerns the target Retinoic acid receptor RXR-alpha (Homo sapiens) (UniProt P19793). The experiment in a line: qHTS assay for small molecule agonists of retinoid X receptor alpha signaling (AID 588544; calls by dose curve; note: potency is the fitted concentration of half-maximal effect;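 for activation: 0% = DMSO basal wells and 100% = reference agonist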). The following applies: HEK293T RXRa-UAS-bla, beta-lactamase reporter, 18 h; series mostly up to 76.7 µM.
The target in test [9] is Glucocorticoid receptor (Homo sapiens) (UniProt P04150). The experiment in a line: qHTS assay for small molecule antagonists of glucocorticoid receptor signaling (AID 588533; active = well fitted inhibition curve with a large enough effect in the signal ratio, with a control signal flat, not every such curve was filed as active; the % refers to the signal ratio; note: % is set by controls: 0 for no effect and ±100 for the full control effect). The note with it: HeLa MMTV-bla, GRE beta-lactamase ratio, antagonist mode, 18 h; series mostly up to 76.8 µM. The essentials: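 Antagonist-mode qHTS: compound titrations added to GRE-bla HeLa cells, then dexamethasone 2 nM final; 18 h, 37 C. CCF4 FRET fluorescence normalized to dexamethasone and DMSO; IC50 from Hill fit.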

Test [10] is described as follows: qHTS assay for small molecule activators of the nuclear factor-kappa B (NF-kB) signaling pathway (AID 651749; active = well fitted activation curve with a large enough effect in the signal ratio; the % refers to the signal ratio; note: % of control where 0% means no effect). The note with it: NF-kB-bla ME-180 cells, beta-lactamase FRET ratio, 16 h; activation: active compounds read high. The essentials:
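Human ME-180 cervical cells with an NF-kB-bla construct; compounds added via 23 nL pin transfer, DMSO as vehicle; incubation 16 hr. Reporter activity measured by FRET disruption.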

Records with an inconclusive call do not appear. Values without a mark were called inactive. The list shows a part of the results. Activity calls are given as the source filed them. Unless noted, calls come from the whole dose curve; as a rule, active = well fitted curve in the direction sought with a large enough effect; inconclusive = small, poorly fitted or top-dose-only effect, or another doubt; inactive = no such curve, though single readings can be large; an effect the other way counts as inactive or inconclusive.

Chain of Vitamin D3 receptor (Homo sapiens) (P11473 whole entry, looked up, the tested form may be a part): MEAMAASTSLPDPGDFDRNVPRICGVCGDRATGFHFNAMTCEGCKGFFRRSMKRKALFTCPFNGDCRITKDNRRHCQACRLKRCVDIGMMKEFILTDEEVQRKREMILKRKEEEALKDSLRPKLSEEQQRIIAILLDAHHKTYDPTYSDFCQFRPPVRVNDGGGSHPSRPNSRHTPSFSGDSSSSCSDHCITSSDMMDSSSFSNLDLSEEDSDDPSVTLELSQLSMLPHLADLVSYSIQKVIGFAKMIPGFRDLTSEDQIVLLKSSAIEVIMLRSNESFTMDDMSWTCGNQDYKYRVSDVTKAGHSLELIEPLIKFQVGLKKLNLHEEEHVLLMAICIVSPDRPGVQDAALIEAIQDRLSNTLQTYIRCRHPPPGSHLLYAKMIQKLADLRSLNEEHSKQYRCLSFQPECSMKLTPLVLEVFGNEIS
Chain of Retinoic acid receptor RXR-alpha (Homo sapiens) (P19793 whole entry, looked up): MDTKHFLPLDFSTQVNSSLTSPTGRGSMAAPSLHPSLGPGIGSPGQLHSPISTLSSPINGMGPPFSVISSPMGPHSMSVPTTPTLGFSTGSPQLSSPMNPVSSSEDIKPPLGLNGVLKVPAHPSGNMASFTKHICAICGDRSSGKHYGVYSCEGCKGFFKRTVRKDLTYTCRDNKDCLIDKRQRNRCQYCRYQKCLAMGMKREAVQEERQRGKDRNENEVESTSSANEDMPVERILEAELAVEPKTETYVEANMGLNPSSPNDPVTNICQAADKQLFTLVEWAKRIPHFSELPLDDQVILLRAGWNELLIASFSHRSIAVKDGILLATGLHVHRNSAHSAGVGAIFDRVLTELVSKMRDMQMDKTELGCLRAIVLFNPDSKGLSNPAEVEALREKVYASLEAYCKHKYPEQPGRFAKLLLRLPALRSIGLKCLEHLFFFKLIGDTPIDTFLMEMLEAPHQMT
Chain of Glucocorticoid receptor (Homo sapiens) (P04150 whole entry, looked up): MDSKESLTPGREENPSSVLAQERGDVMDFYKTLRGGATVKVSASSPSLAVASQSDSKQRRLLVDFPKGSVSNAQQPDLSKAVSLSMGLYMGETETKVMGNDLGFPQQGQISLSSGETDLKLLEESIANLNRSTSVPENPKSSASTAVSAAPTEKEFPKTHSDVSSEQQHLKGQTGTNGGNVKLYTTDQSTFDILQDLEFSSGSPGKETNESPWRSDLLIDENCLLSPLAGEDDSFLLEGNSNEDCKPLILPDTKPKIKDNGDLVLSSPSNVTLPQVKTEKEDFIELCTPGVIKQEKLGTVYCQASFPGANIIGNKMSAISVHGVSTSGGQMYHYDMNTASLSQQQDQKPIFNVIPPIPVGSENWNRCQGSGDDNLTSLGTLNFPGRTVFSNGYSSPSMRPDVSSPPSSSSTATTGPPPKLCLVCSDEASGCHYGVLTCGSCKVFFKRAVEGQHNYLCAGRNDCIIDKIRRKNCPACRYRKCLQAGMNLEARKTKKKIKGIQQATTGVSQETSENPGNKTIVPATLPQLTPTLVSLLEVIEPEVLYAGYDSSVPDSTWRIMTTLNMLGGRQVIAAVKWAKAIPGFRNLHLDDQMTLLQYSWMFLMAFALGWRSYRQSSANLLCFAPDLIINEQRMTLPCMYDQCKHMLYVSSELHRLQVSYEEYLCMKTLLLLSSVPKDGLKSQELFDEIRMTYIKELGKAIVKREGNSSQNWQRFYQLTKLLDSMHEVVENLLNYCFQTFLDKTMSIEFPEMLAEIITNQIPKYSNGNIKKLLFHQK
Chain of Peroxisome proliferator-activated receptor gamma (Homo sapiens) (P37231 whole entry, looked up): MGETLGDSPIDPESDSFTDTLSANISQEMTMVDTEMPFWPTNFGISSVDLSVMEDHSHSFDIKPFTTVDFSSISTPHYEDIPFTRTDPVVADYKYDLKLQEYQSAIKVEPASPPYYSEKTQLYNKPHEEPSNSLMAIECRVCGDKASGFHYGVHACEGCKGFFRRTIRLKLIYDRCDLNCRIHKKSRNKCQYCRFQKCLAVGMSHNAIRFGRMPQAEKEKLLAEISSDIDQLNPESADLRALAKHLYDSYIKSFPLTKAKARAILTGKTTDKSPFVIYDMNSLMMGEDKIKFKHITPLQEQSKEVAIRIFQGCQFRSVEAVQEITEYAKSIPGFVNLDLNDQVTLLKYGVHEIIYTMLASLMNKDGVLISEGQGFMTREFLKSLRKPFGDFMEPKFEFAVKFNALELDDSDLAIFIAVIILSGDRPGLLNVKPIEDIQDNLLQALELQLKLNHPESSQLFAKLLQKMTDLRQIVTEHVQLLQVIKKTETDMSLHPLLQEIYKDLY

Consider `CCCOC(=O)NCCCN(C)C`, for which the Potency entry in test [1] and in test [2] was “inactive” throughout.
Turning to `CCNc1nc(N)nc(Cl)n1`, the Potency entry in [2] was “inactive”.
On to `COc1ccc(OCc2nnc3n2N=C(c2ccccc2)C(CC(=O)O)S3)cc1` (stereo not given), for which the Potency in test [3] was 1.58 µM (active); in [4], 1.12 µM (active); in test [5], 3.16 µM (active). Besides, the Potency entry in test [6] and in test [7] was “inactive” throughout.
As for `CC(C)CCCCCCc1ccc(OCCOCCO)cc1`, in [8], the Potency was 3.55 µM (active).
As for `O=C(/C=C/c1ccc(Cl)c([N+](=O)[O-])c1)c1cccnc1`, the Potency in test [3] is 2.51 µM (active); in test [4], 2.51 µM (active); in [5], 4.47 µM (active). Besides, the Potency entry in [6] and in test [7] was “inactive” each time.
Take `Cc1ccc(O)c(NC(=O)CCS(=O)(=O)c2nc(-c3ccc4c(c3)OCO4)cc(C(F)(F)F)n2)c1`: the Potency in test [3] is 14.1 µM (active); in [4], 6.31 µM (active); in test [5], 28.2 µM (active); in test [6] it was 23.1 µM (active).
As for `Brc1ccc(Oc2ccc(Br)cc2)cc1`, the Potency result in test [9] and in [2] was “inactive” in each case.
For the molecule `CCCCCc1ccc(N)cc1`, the Potency entry in [8] and in test [2] was “inactive” throughout. Also, the activation in test [10] was 1.37%.
For `O=[N+]([O-])c1c(NCCO)cc(Sc2nc3ccccc3s2)c2nonc12`, the Potency in test [3] is 3.36 µM (active).
For `Clc1nc(Cl)c(Cl)c(Cl)c1Cl`, the Potency result in test [9], in [1] and in test [8] was “inactive” in each case. Further, the Potency in test [2] is 17.2 µM (active). Further, the activation in [10] was -1.8%.
Regarding `O=C(Nc1nc(-c2ccncc2)cs1)C1COc2ccccc2O1` (stereo not given), the Potency in test [3] was 2.82 µM (active); in test [4], 3.16 µM (active); in test [5], 7.08 µM (active). Further, in test [6], the Potency entry is “inactive”.
In the case of `c1ccc2c(C[n+]3csc4ccccc43)cccc2c1`, the Potency was 5.62 µM (active) in test [3], 7.08 µM (active) in test [4] and 10 µM (active) in [5]. In addition, the Potency entry in test [6] and in [7] was “inactive” throughout.
`C[C@@H](NC(=O)OC(C)(C)C)c1nnc(S(=O)(=O)Cc2ccccc2)o1`: the Potency is 11.2 µM (active) in test [3], 17.8 µM (active) in test [4], 11.2 µM (active) in [5] and 23.1 µM (active) in test [6]. Also, the Potency result in test [7] is “inactive”.
Turning to `Cc1cc(C)nc(S/C=C/C(=O)c2ccccc2)n1`, the Potency in [3] was 3.55 µM (active); in test [4], 3.55 µM (active); in test [5], 14.1 µM (active); in test [6], 3.26 µM (active); in test [7], 23.8 µM (active).
`CS(=O)(=O)c1ccc(Cl)cc1`: the Potency entry in test [8] and in test [2] was “inactive” throughout.
On to `S=C(S)NCCNC(=S)S`, for which the Potency result in test [9] is “inactive”.
For `CC1CCN(C(=S)c2ccc(-c3ccc(Cl)cc3Cl)o2)CC1`, the Potency in [3] was 21.2 µM (active); in test [4] it was 25.1 µM (active). Besides, the Potency entry in test [6] and in [7] was “inactive” throughout.
In the case of `CCOC(=O)N1CCN(C(c2cccnc2)c2ccc3cccnc3c2O)CC1` (stereo not given), the Potency in test [3] was 7.52 µM (active). Moreover, the Potency entry in test [6] was “inactive”.
Regarding `CCOc1ccc(N(Cc2ccccc2)C(=O)c2nc(S(C)(=O)=O)ncc2Cl)cc1`, the Potency in test [3] was 4.47 µM (active); in test [4], 3.55 µM (active); in test [6] it was 20.6 µM (active); in [7], 16.8 µM (active).
Turning to `COc1cc(/C=C/C(=O)c2cccc([N+](=O)[O-])c2)cc(OC)c1OC`, in test [5], the Potency is 4.47 µM (active).
Take `O=c1cc(CO)oc(C(Nc2cccc(C(F)(F)F)c2)c2ccccn2)c1O` (stereo not given): in test [3], the Potency was 16.8 µM (active). Further, the Potency entry in test [5], in test [6] and in [7] was “inactive” throughout.
For `CCCCS(=O)(=O)c1oc(-c2cccs2)nc1S(=O)(=O)c1ccccc1`, the Potency in [3] is 2.24 µM (active); in [4], 3.16 µM (active); in test [6], 5.8 µM (active); in [7], 9.47 µM (active).
In the case of `O=S1(=O)C=C(Sc2nnc(-c3ccccc3)o2)c2ccccc21`, the Potency in test [5] is 3.16 µM (active).
The same measure, in the same setting: as for `CCS(=O)(=O)c1oc(-c2ccc(F)cc2)nc1S(=O)(=O)c1ccccc1`, the figure is 7.08 µM (active).
Consider `Cc1cccc(CS(=O)(=O)c2ncc(Cl)c(C(=O)Nc3ccc(F)cc3)n2)c1`, for which the Potency was 3.36 µM (active) in [3], 5.17 µM (active) in test [6] and 11.2 µM (active) in test [7].
In the case of `CCS(=O)(=O)c1ncc(Cl)c(C(=O)Nc2ccc(S(=O)(=O)N3CCCC(C)C3)cc2)n1` (stereo not given), the Potency in [5] was 3.55 µM (active).
`CN(C)N=Nc1ccc2nc[nH]c2c1`: in [3], the Potency was 10.6 µM (active). The Potency result in [5] and in [6] was “inactive” each time.
Regarding `O=C(O)CN1C(=O)/C(=C\c2cc(Br)ccc2OCc2ccc(Cl)cc2Cl)SC1=S`, the Potency entry in test [5] was “inactive”.

The values are drawn from PubChem BioAssay (NCATS).
